Screening results as filed in PubChem BioAssay.
Only some compounds are listed: those with a hit (about 1.2% of all), similar ones and a draw of the others.
gsp ag: activates gsp, the McCune-Albright syndrome mutation; gsp mutant cells, cAMP HTRF, 30 min; Potency, µM (series often up to 76.9 µM), for the others: at the highest dose activation (cAMP increase), hits mostly activators; 0.13% of 340,000 active; AID 624287; active = well fitted activation curve with a large enough effect; inconclusive = small, poorly fitted or top-dose-only effect, or another doubt; inactive = no such curve, though single readings can be large or run the other way; cell line not stated here;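 also: phosphodiesterase inhibitor Ro 20-1724 added with compounds to block cAMP breakdown; potency is read from the fitted curve at half-maximal effect; nearly all actives have a fitted effect of over 60% in size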
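Cells stably selected in G418 were plated at 2000/well, grown 16-24 hr, then given compounds in DMSO with the PDE inhibitor […] (300 uM solution added) for 30 min at 37C; cAMP was read by HTRF.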
CCT modulator: cytosolic chaperonin activity modulation | purified chaperonin ATPase assay, HTRF ADP detection, 30 min | 0.3% of 360,000 active | activity change, % (test concentration not listed), hits read low | AID 651819; in the data active = activity change below about -30%; also: % is scaled to controls: 0 for no effect and ±100 for the full control effect
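We incubate TRiC, 40 or 20 nM final, with library compounds at 76 uM and 10 uM ATP for 30 min at 37 °C. ADP formed is detected with Transcreener HTRF reagents after 30 min at room temperature.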
gsp antag: gsp mutant antagonism; gsp-mutant cells, cAMP HTRF, 30 min; Potency, µM (top dose mostly 76.9 µM), without a hit: at the top dose activity change, negative = inhibition, usual class: inhibitors; 0.4% of 340,000 active; AID 624288; calls by dose curve; cell line not stated here;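 also: intracellular cAMP measured with PDE inhibitor Ro 20-1724 present during compound exposure; potency is read from the fitted curve at half-maximal effect; % is scaled to controls: 0 for no effect and ±100 for the full control effect; nearly all actives have a fitted effect of over 65% in size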
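Cells, 2000/well, grown 16–24 h in DMEM 10% FBS with 0.5 mg/ml G418, then compounds plus […] (300 uM addition stock), 30 min at 37C. cAMP read by HTRF (cAMP-d2 and anti-cAMP antibody-K in lysis buffer) after 30 min RT.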
RXFP1 antag: blocks the human relaxin receptor RXFP1. 0.59% of 350,000 active. activity change, negative = inhibition, % at 57.5 µM. HEK293-RXFP1, relaxin-stimulated cAMP HTRF, 30 min; active compounds read low. Q9HBX9;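 active = activity change of -60% or lower, but not beyond a set lower limit; inconclusive = change between -60% and -40%, or beyond the set limit; inactive = change above -40%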; also: % is scaled to controls: 0 for no effect and ±100 for the full control effect
Target sequence (Q9HBX9 whole entry, looked up): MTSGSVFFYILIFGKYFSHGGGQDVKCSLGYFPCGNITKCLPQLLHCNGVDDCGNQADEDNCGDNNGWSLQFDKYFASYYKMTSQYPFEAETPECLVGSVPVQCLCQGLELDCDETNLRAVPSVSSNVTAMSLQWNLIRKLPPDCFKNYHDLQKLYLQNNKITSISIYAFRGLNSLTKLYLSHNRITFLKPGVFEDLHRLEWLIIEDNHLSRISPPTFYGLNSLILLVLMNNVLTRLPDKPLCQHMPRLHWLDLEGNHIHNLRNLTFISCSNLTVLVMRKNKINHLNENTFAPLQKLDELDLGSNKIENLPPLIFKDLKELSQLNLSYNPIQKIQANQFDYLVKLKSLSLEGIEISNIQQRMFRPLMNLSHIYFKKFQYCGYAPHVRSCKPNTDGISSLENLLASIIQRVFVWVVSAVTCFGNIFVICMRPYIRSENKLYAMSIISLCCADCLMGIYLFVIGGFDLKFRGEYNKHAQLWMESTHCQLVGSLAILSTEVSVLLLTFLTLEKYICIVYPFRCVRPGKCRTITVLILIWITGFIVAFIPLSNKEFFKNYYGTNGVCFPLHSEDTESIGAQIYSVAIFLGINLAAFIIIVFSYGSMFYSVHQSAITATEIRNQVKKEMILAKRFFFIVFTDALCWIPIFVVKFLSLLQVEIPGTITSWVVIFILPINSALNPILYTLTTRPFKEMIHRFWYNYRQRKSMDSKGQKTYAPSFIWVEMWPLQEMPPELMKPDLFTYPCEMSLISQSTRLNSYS
MmCpn inh: M. maripaludis TRiC chaperonin inhibition; purified Mm-Cpn ATPase, ADP Transcreener TR-FRET; Potency, µM (series often up to 76.9 µM), inactives show top-dose activity, negative = inhibition, most hits filed as inhibitors; 0.031% of 330,000 active; also: potency is read from the fitted curve at half-maximal effect; % is scaled to controls: 0 for no effect and ±100 for the full control effect; nearly all actives have a fitted effect of over 80% in size
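ATP (10 uM final) was added to archaeal chaperonin (25 nM final) after 10 min exposure to test compound at 37°C; after 30 min further incubation, ADP was detected by competitive TR-FRET.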
RXFP1 agonist: RXFP1 (human) receptor agonism; Potency, µM (titrated, usually from 57.5 µM), inactives show top-dose activation, most hits filed as activators; 0.3% of 370,000 active; Q9HBX9; HEK293T-RXFP1 cAMP TR-FRET, 30 min; response scale: percent of porcine relaxin response, buffer zero; also: potency is read from the fitted curve at half-maximal effect; % is scaled to controls: 0 for no effect and ±100 for the full control effect; nearly all actives have a fitted effect of over 60% in size
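HEK293T cells stably expressing RXFP1 were pretreated with the PDE4 inhibitor Ro 20174, exposed to compounds for 30 min at 37C, lysed, and cAMP was read by TR-FRET. Data normalized to buffer (basal) and 29 nM porcine relaxin (100%).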
* = called active by the depositor; ? = inconclusive; / = not tested or not shown; [ ] = another dose, or the depositor's remark. Unless noted, calls follow the shape of the dose curve; as a rule, active = well fitted curve in the direction sought with a large enough effect; inconclusive = small, poorly fitted or top-dose-only effect, or another doubt; inactive = no such curve, though single readings can be large; an effect the other way counts as inactive or inconclusive.

SMILES	gsp ag	CCT modulator	gsp antag	RXFP1 antag	MmCpn inh	RXFP1 agonist
O=C(CCS(=O)(=O)c1ccc(Br)cc1)NC1CCCC1	3.98µM*	-1.2	10.1%	7.3	3.8%	0.7%
CO/N=C(\C(=O)N[C@@H]1C(=O)N2C(C(=O)O)=C(CSc3nc(=O)c(O)nn3C)CS[C@H]12)c1csc(N)n1	/	/	/	-23.0	/	/
Cc1cc(/C=C2\NC(=O)NC2=O)c(C)n1-c1cccnc1	?	-3.2	-14.0%	-0.2	-2.7%	1.9%
CCCCN1C(=O)C(O)(CC(=O)c2ccc(C(C)(C)C)cc2)c2ccccc21 (stereo not given)	/	/	/	?	/	5.1%
CCOc1ccc(-c2nc(CCl)cs2)cc1	1.0%	2.1	1.9%	11.4	-0.2%	-0.5%
Brc1cc(Br)c2ncnc(N3CCCCC3)c2c1	14.1µM*	-4.0	2.6%	28.6	-17.0%	25.1µM*
CC(C)CCn1c(SCc2cccc(F)c2)nc2ccsc2c1=O	/	/	/	-76.5*	/	4.0%
COC(=O)c1cccc(NC(=O)Nc2ccc(Cl)c(Cl)c2)c1	-1.4%	-4.9	35.5µM*	?	0.7%	0.5%
CCOc1ccccc1CNC(=O)CCc1c(C)nn(-c2ccc(N3CCCC3)nn2)c1C	/	/	/	20.4	/	-0.6%
Cc1ccc(-c2cc(NC(=O)C(C)Oc3ccccc3F)on2)cc1 (stereo not given)	/	/	/	-35.2	/	-1.7%
Cc1csc(C(C#N)C(=O)c2cc3ccccc3o2)n1 (stereo not given)	10.4%	2.3	25.1µM*	-18.3	-5.4%	-0.2%
COc1ccc(N2CCN(C(=O)CCCn3c(=S)[nH]c4cc5c(cc4c3=O)OCO5)CC2)cc1	?	1.9	-10.5%	-69.3*	0.8%	-0.4%
CC(C)(C)C1CCC(CC2=C(O)c3ccccc3C(=O)C2=O)CC1 (stereo not given)	/	/	/	-13.3	/	/
O=C(Cn1cc2c(n1)CCCC2)NCCCN1CCN(Cc2ccccc2)CC1	8.4%	-0.1	8.8%	-7.4	-1.4%	-0.1%
CC(C)Cn1c(-c2csc3ccccc23)n[nH]c1=S	-40.2%	2.5	-10.6%	-2.4	-3.6%	-1.8%
O=C(NCc1nnc2c(C(F)(F)F)cc(Cl)cn12)c1ccc2c(c1)OCO2	?	0.7	14.6%	3.9	0.7%	?
CCOc1ccccc1OCC(=O)OCC(=O)c1c(N)n(CC(C)C)c(=O)n(C)c1=O	-2.2%	1.7	35.5µM*	-15.7	0.0%	2.6%
O=C(c1ccc2c(c1)N(Cc1ccccc1)C(=O)c1ccccc1S2)N1CCCC1	4.6%	-1.5	?	-2.6	2.0%	-1.8%
CN(c1ccccc1)S(=O)(=O)c1cccc(NC(=O)c2ccc3ncsc3c2)c1	-10.1%[15.4 µM]	1.1	25.1µM*	-12.0	0.4%	0.0%
Cc1nc(S/C(=C/c2ccc(-c3cc(Cl)ccc3C)o2)C(=O)O)n[nH]1	-24.7%	0.9	28.2µM*	-9.6	0.8%	0.2%
CC(C)NC(=O)COC(=O)c1ccc(S(=O)(=O)N2CCCC2)cc1	7.5%	1.7	-2.8%	-97.6*	-1.0%	1.9%
O=C(CCCn1c(=S)[nH]c2ccccc2c1=O)N1CCN(c2cccc(Cl)c2)CC1	25.0%	-2.7	8.8%	-89.0*	-1.4%	1.5%
COc1cc(NC(=O)c2ccccc2[N+](=O)[O-])ccc1NC(=O)c1cc2ccccc2o1	23.7%	2.0	22.4µM*	-12.9	/	/
C/C=C(\C)C(=O)OC1[C@H](OC(C)=O)C2(CO)C(CC1(C)C)C1=CCC3C4(C)CCC(O[C@@H]5O[C@H](C(=O)O)[C@@H](O[C@@H]6O[C@H](CO)[C@@H](O)[C@H](O)[C@H]6O)[C@H](O)[C@H]5O[C@H]5O[C@H](CO)[C@@H](O)[C@H](O)[C@H]5O)[C@](C)(CO)C4CCC3(C)[C@]1(C)C[C@H]2O (stereo not given in full)	/	-2.3	?	/	/	/
COc1ccc(CNC(=O)CCCn2c(=S)[nH]c3cc4c(cc3c2=O)OCO4)cc1	?	0.6	11.9%	?	-5.8%	?
SMILES	gsp ag	CCT modulator	gsp antag	RXFP1 antag	MmCpn inh	RXFP1 agonist
CCCCNCCCCOc1ccccc1	-14.7%	-90.2*	15.3%	18.2	-0.1%	0.0%
CSC1=C(C#N)C(c2ccc3c(c2)OCO3)C2=C(CCCC2=O)N1 (stereo not given)	1.7%	0.7	-15.9%	-6.1	-1.8%	0.1%
CCCN(CC(=O)Nc1cccc(Br)c1)CC(=O)Nc1ccc(F)c(F)c1F	?	-0.8	50.1µM*	-6.3	4.6%	0.7%
CN(Cc1cccc(Cl)c1)C(=O)C1CCC(=O)N(C2CC2)C1 (stereo not given)	-31.0%	-76.2*	3.5%	2.8	-0.6%	5.2%
CCn1ccc(C(=O)Nc2ccccc2Cl)n1	-29.5%	-0.1	50.1µM*	1.1	-5.8%	-1.1%
CCCCc1nc2ccccc2n2c(-c3ccc(C)cc3)c3c(=O)n(C)c(=O)n(C)c3c12	/	/	/	-3.5	/	0.8%
Cn1c(=O)c2sccc2n2c(CCCC(=O)N3CCCCC3)nnc12	?	-3.2	-4.5%	4.3	1.0%	17.8µM*
Cc1ccc(NC(=O)CSc2ncnc3ccccc23)cc1S(=O)(=O)N1CCCCC1	-13.0%[15.4 µM]	0.3	?	0.9	?	4.0%
CC(=O)Oc1ccc(/C=N\NC(=O)c2cc3c(ccc4ccccc43)o2)cc1	28.1%	1.4	11.2µM*	-0.8	0.8%	3.5%
CCNC(=O)[C@@H]1CCCN1C(=O)[C@H](CCCN=C(N)N)NC(=O)[C@H](CC(C)C)NC(=O)CNC(=O)[C@H](Cc1ccc(O)cc1)NC(=O)[C@H](CO)NC(=O)[C@H](Cc1c[nH]c2ccccc12)NC(=O)[C@H](Cc1cnc[nH]1)NC(=O)[C@@H]1CCC(=O)N1	/	/	/	-8.7	/	/
COc1ccc(NC(=O)c2ccc(Cl)nc2)cc1S(=O)(=O)N1CCCCC1	-1.2%[15.4 µM]	-2.4	31.6µM*	9.2	-1.0%	-0.4%
C=CCOc1c(Cl)cc(CNc2ccc(N(C)C)cc2)cc1OC	14.5%	-8.7	?	-102.9*	15.8µM*	-14.5%
CCOC(=O)C1CCN(C(c2ccccc2OC)c2c(O)cc(C)n(CCOC)c2=O)CC1 (stereo not given)	/	/	/	4.2	/	3.4%
COc1ccccc1N1CCN(S(=O)(=O)CCNC(=O)Cc2ccc(Cl)cc2)CC1	/	/	/	-3.6	/	2.8%
Cc1cc(C)c(NC(=O)/C(=C/c2ccco2)c2ccccc2)c(C)c1	-7.8%	-0.7	39.8µM*	-6.9	-1.5%	0.4%
COc1ccccc1C(=O)COC(=O)CN1C(=O)c2ccccc2C1=O	8.1%	-0.5	-2.2%	-3.2	0.9%	1.5%
CC(C)Oc1ccc(CNC(=O)c2cccc(NC(=O)N3CCSc4ncccc43)c2)cc1	/	/	/	-11.1	/	0.8%
CCOC(=O)c1c(S(=O)(=O)N2CCC(C(=O)N3CCN(c4cc(C)ccc4C)CC3)CC2)c(C)n(C)c1C	/	/	/	-2.1	/	0.3%
COc1cc(NC(=O)Nc2cccc([N+](=O)[O-])c2)cc(OC)c1	0.4%[15.4 µM]	-52.9*	/	-8.0	-0.8%	0.7%
CCC(CC)c1nn2c(N)c(/C=C3\C(C)=Nc4ccccc43)c(=O)nc2s1	-9.8%[15.4 µM]	2.0	-15.1%	-68.6*	3.6%	-1.0%
O=C(COC(=O)/C=C/c1ccc(OC(F)F)cc1)NC(=O)NC1CCCCC1	-10.7%	-3.4	-15.9%	-10.0	-1.8%	/
CCOc1ccccc1NC(=O)CNC(=O)Cc1ccccc1	-4.0%[15.4 µM]	-42.8*	14.2%	-2.9	1.7%	2.5%
